Measurements published in PubChem BioAssay AID652154 (Broad Institute, 2013).
The whole screen tested about 360,000 compounds, of which about 4,200 (1.2%) were called active. This excerpt belongs to a sample that is enriched for actives. A number with no mark means an inactive call.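 Rule for the calls: active = mean replicate inhibition at least 60% with every replicate also reaching 60%; inconclusive = only one of the two criteria is met; inactive = mean below 60% and not all replicates reaching 60%.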

Assay: PAX8 transcriptional activity inhibition in RMG-I – RMG-I cells, luciferase, single concentration, primary screen (AID 652154);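 note: luciferase light reporting Pax8 driven TPO promoter activity; plate controls were median of neutral control wells for no effect and mitoxantrone controls for full effect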
Conditions: RMG-I TPO-luciferase reporter, SteadyGlo, 24 h; at 12.6 µM; active compounds read high
In the case of `Cc1cc(C)n2nc(CNS(=O)(=O)c3c(F)c(F)c(F)c(F)c3F)nc2n1`, the inhibition was 85.5% (active). `CCCC#Cc1cnc2c(c1)C(=O)N([C@@H](C)CO)C[C@@H](C)[C@@H](CN(C)C(=O)c1ccccc1)O2` gave an inhibition of 8.32%. `Cc1ccccc1-c1ccc([C@@H]2[C@@H](CO)N3CCCCN(C(=O)Nc4cccc(F)c4)C[C@H]23)cc1` gave an inhibition of 10.4%. Work on `C[C@@H](O)C#Cc1ccc([C@@H]2[C@H]3CN(S(=O)(=O)c4ccccc4)CCCCN3[C@H]2CO)cc1` yielded an inhibition of -13.8%. `C[C@H](CO)N1C[C@H](C)[C@@H](CN(C)Cc2ccccn2)Oc2ncc(-c3cccc(F)c3)cc2C1=O` showed an inhibition of -0.625%. In the case of `COc1ccc2nc3n(c(=O)c2c1)-c1ccc(Cl)cc1C(=O)NC3Cc1ccccc1` (stereo unspecified), the inhibition was 82.6% (active). Molecule `CCCC#Cc1ccc([C@H]2[C@H](CO)N3CCCCN(S(=O)(=O)CC)C[C@@H]23)cc1` has an inhibition of -26.1%. In the case of `CSc1ccc(-c2c(C#N)c(N)nc3c2c(C)nn3-c2ccccc2)cc1`, the inhibition was 66.4% (active). For `C[C@H](CO)N1C[C@H](C)[C@@H](CN(C)C(=O)c2cnccn2)Oc2ncc(-c3ccccc3F)cc2C1=O`, the inhibition was 2.74%. `Cc1ccccc1S(=O)(=O)N1CC(=O)N2[C@H](CO)[C@H](c3ccc(C#CC4CC4)cc3)[C@@H]2C1` showed an inhibition of -7.36%. Molecule `CO[C@H]1O[C@H](CO)[C@@H](OC(=O)Nc2ccccc2)[C@H](OC(=O)Nc2ccc3c(c2)OCO3)[C@H]1OC(=O)Nc1ccc2c(c1)OCO2` has an inhibition of 16.9%. For `CC=Cc1ccc2n(c1=O)C[C@@H]1[C@@H](CO)[C@H](C(=O)N[C@@H](C)c3ccccc3)[C@H]2N1Cc1ccncc1` (mixture of isomers), the inhibition was -0.758%. With `O=C(CN1CCOCC1)NCC[C@@H]1CC[C@@H](NC(=O)Nc2ccccc2)[C@H](CO)O1` the inhibition was -2.03%. In the case of `CCS(=O)(=O)Nc1ccc2c(c1)C(=O)N(C)[C@@H]1CC[C@@H](CC(=O)NC)O[C@H]1CO2`, the inhibition was -18%. For `CN(CC1CCCO1)S(=O)(=O)c1ccc(C(=O)Nc2ccc([N+](=O)[O-])cc2)cc1` (stereo unspecified), the inhibition was -4.55%. Molecule `C[C@H](CO)N1C[C@H](C)[C@@H](CN(C)Cc2ccc3c(c2)OCO3)OCCCC[C@H](C)Oc2ccc(NC(=O)Nc3ccc(C(F)(F)F)cc3)cc2C1=O` has an inhibition of 36.6%. For `CCN(CC)C(=O)C1=C(C)N(Cc2ccc(OC)cc2)C(=O)C(CC(=O)NCCCCc2ccccc2)C1` (stereo unspecified), the inhibition was 8.41%. In the case of `C[C@@H]1CN([C@@H](C)CO)S(=O)(=O)c2ccc(/C=C/c3ccccc3)cc2O[C@H]1CN(C)Cc1cccnc1`, the inhibition was 68.6% (active). `O=C(Nc1ccccc1F)N1CC(=O)N2[C@H](C1)[C@@H](c1ccc(C#CC3CC3)cc1)[C@@H]2CO` gave an inhibition of -14.6%. In the case of `Cc1ccc(S(=O)(=O)Nc2ccc3c(c2)C(=O)N([C@@H](C)CO)C[C@@H](C)[C@H](CN(C)Cc2ccc(Cl)c(Cl)c2)OCCCC[C@@H](C)O3)cc1`, the inhibition was 75.8% (active). Molecule `O=C(Cc1ccccn1)N1[C@@H]2CNc3ccccc3[C@@H]2[C@@H]1CO` has an inhibition of -15.2%. Molecule `COc1ccccc1NC(=O)N1CCCCN2[C@H](CO)[C@H](c3ccc(C#CC4CC4)cc3)[C@@H]2C1` has an inhibition of 8.7%. Work on `C[C@@H]1CCCCO[C@H](CN(C)CC2CCCCC2)[C@H](C)CN([C@H](C)CO)C(=O)c2cc(NS(=O)(=O)c3ccc(F)cc3)ccc2O1` yielded an inhibition of 53.6%. Work on `O=C(C[C@H]1CC[C@@H](NC(=O)Nc2cc(F)ccc2F)[C@@H](CO)O1)NCc1ccncn1` yielded an inhibition of 0.809%. `O=C(C[C@H]1CC[C@@H]2[C@H](COC[C@@H](O)CN2Cc2cc(F)cc(F)c2)O1)NC1CCC1` showed an inhibition of 4.75%. In the case of `Cc1ccc(NC(=O)c2nc[nH]c2C(=O)N[C@@H](CCCCNC(=O)OC(C)(C)C)C(=O)OC(C)(C)C)cc1`, the inhibition was 64% (active). Work on `O=C1NC(Cc2ccccc2)c2nc3ccc(Br)cc3c(=O)n2-c2cc3ccccc3cc21` (stereo unspecified) yielded an inhibition of 34.1%. With `CN1CCN(c2ccc(NC(=O)c3ccc4c(c3)[nH]c(=O)n4Cc3ccc(F)cc3)cc2)CC1` the inhibition was 1.33%. With `COc1cccc(-c2ccc([C@@H]3[C@@H](C#N)N(C(=O)c4ccccn4)[C@H]3CO)cc2)c1` the inhibition was -20.8%. With `CC(C)CC1NC(=O)c2cc(Cl)ccc2-n2c1nc1ccccc1c2=O` (stereo unspecified) the inhibition was 6.69%. `O=C(C(=O)N1CCC(CNS(=O)(=O)Cc2ccccc2)CC1)c1cc2ccccc2o1` showed an inhibition of 10%. Work on `CCOc1c(Nc2cccc(Cl)c2)c(=O)c1=O` yielded an inhibition of -11.1%. In the case of `C[C@@H]1CN([C@H](C)CO)C(=O)c2cc(C#CCN(C)C)cnc2O[C@H]1CN(C)C(=O)Cc1ccncc1`, the inhibition was -16.9%. With `COc1ccc(CN(C)C[C@@H]2OCCCC[C@@H](C)Oc3ccc(NS(=O)(=O)c4ccc(F)cc4)cc3C(=O)N([C@@H](C)CO)C[C@H]2C)cc1` the inhibition was -7.37%. For `COc1ccccc1S(=O)(=O)N(C)C[C@H]1Oc2cc(C#CCC3CCCC3)ccc2S(=O)(=O)N([C@@H](C)CO)C[C@H]1C`, the inhibition was 77.3% (active). With `COc1ccc(NC(=O)N(C)C[C@@H]2OCCCC[C@@H](C)Oc3ccc(NS(=O)(=O)c4ccc(Cl)cc4)cc3C(=O)N([C@H](C)CO)C[C@H]2C)cc1` the inhibition was 63.7% (active). With `CN(c1cccc(NC(=O)c2ccc(CN3CCc4ccccc4C3)cc2)c1)S(C)(=O)=O` the inhibition was 72.6% (active). In the case of `C[C@@H]1CN([C@@H](C)CO)C(=O)c2cc(NS(=O)(=O)c3ccccc3)ccc2O[C@H]1CN(C)CC1CC1`, the inhibition was -3.75%. With `C[C@@H]1CN([C@@H](C)CO)C(=O)c2cccc(NC(=O)CCCCCC(=O)Nc3ccccc3N)c2O[C@H]1CN(C)C(=O)Nc1ccccc1` the inhibition was -12.6%. Work on `C[C@@H]1CN([C@H](C)CO)C(=O)Cc2cc(NC(=O)Nc3ccccc3)ccc2O[C@H]1CN(C)Cc1ccc(Cl)c(Cl)c1` yielded an inhibition of 8.31%. `CN1CCN(C(=O)Cn2c(C(F)(F)F)nc3ccccc32)CC1` gave an inhibition of 1.81%. In the case of `CC(=O)c1cccc(-c2cnc3c(NC=O)cc(-c4cccc(C(=O)N(C)C)c4)cn23)c1`, the inhibition was 12.7%. In the case of `COc1ccccc1-c1ccc2c(c1)O[C@H](CN(C)C(=O)c1cccnc1)[C@@H](C)CN([C@H](C)CO)S2(=O)=O`, the inhibition was 15%. For `COCCSc1nnc(NC(=O)CCS(=O)(=O)Cc2ccccc2)s1`, the inhibition was 65.7% (active). For `C[C@H]1CN([C@@H](C)CO)S(=O)(=O)c2ccc(C#Cc3ccccc3F)cc2O[C@@H]1CN(C)C(=O)c1ccc2c(c1)OCO2`, the inhibition was 72.5% (active). With `C=CCC[C@H](Cc1ccc(F)cc1)C(=O)OC[C@@H](Cc1c[nH]c2ccccc12)NC(=O)[C@H](CC=C)CC(=O)N[C@H](CO)Cc1ccccc1` the inhibition was 75.3% (active). Molecule `C[C@@H]1CCCCO[C@H](CN(C)C(=O)Nc2ccccc2)[C@H](C)CN([C@H](C)CO)C(=O)c2cc(NC(=O)Nc3ccccc3)ccc2O1` has an inhibition of 10.5%. `C[C@@H]1CN([C@@H](C)CO)C(=O)Cc2cc(NC(=O)Cc3ccccc3)ccc2O[C@@H]1CN(C)Cc1ccc2c(c1)OCO2` gave an inhibition of 13.6%. With `Cc1ccc(S(=O)(=O)CCC(=O)Nc2nnc(CC(C)C)s2)cc1` the inhibition was 82.8% (active). For `Cc1noc(/C=C/c2ccco2)c1S(=O)(=O)N1CCC(C(=O)Nc2ccc(Cl)cn2)CC1`, the inhibition was 74.4% (active). With `C[C@H]1CN([C@@H](C)CO)S(=O)(=O)c2ccc(-c3cccc(C#N)c3)cc2O[C@H]1CN(C)C(=O)c1ccccc1` the inhibition was 15.6%. Molecule `O=C(C[C@H]1CC[C@@H]2[C@H](COC[C@H](O)CN2S(=O)(=O)c2ccc(Cl)cc2)O1)N[C@@H]1CCN(Cc2ccccc2)C1` has an inhibition of 32.3%. In the case of `O=C(C[C@@H]1CC[C@@H]2[C@H](COC[C@H](O)CN2Cc2cccc(C(F)(F)F)c2)O1)NCc1ccc(F)cc1`, the inhibition was 19.6%. In the case of `O=c1cc(O)c(-c2cccc(C(F)(F)F)c2)c(Cl)[nH]1`, the inhibition was 4.02%. `CN(C[C@@H]1[C@H](c2ccccc2)[C@@H](CO)N1Cc1ccccn1)S(C)(=O)=O` gave an inhibition of -9.74%. In the case of `COc1cccc(CNC(=O)c2nnn(CC(=O)Nc3cc(C)ccc3C)c2N)c1`, the inhibition was 5.68%. With `C[C@@H]1CN([C@H](C)CO)C(=O)c2cc(NS(=O)(=O)c3ccccc3)ccc2O[C@H]1CN(C)S(=O)(=O)c1ccc(Cl)cc1` the inhibition was 3.11%. `CO[C@@H]1CN(C)C(=O)c2cc(NS(C)(=O)=O)ccc2OC[C@H](C)N(C(=O)C2CC2)C[C@@H]1C` showed an inhibition of -16.6%. `COc1ccc(C[C@@H]2CCc3cnnn3COC[C@H](c3ccccc3)NC2=O)cc1` showed an inhibition of 1.19%. For `Cc1csc(NC(=O)CSc2nc(=O)cc(N)n2-c2ccc(F)cc2)n1`, the inhibition was -0.606%. Molecule `COCC#Cc1ccc([C@@H]2[C@@H](CO)N3C(=O)CN(C(=O)C4CCOCC4)C[C@@H]23)cc1` has an inhibition of -23.4%. In the case of `O=C(Cn1cnc2ccccc2c1=O)NNC(=O)c1ccccc1F`, the inhibition was 0.953%. With `COc1ccc(CN(C)C[C@H]2Oc3c(NS(=O)(=O)c4ccc(Cl)cc4)cccc3C(=O)N([C@H](C)CO)C[C@H]2C)cc1` the inhibition was 5.03%. Molecule `O=C(COc1ccc(-n2cnnn2)cc1)Nc1ccccc1Cl` has an inhibition of -3.21%. Work on `CC(C)NC(=O)N(C)C[C@@H]1OCCCC[C@@H](C)Oc2ccc(NC(=O)Cc3ccccc3)cc2C(=O)N([C@H](C)CO)C[C@H]1C` yielded an inhibition of 20.4%. With `S=c1[nH]nc(-c2cccnc2)n1/N=C/C(Cl)=C\c1ccccc1` the inhibition was 72.4% (active).
